Screening results as filed in PubChem.
This is a sample that favours compounds with a hit; in the whole collection about 2.4% have one here.
CHRM1 PAM – human M1 muscarinic receptor positive allosteric modulators, primary screen, CHO-K1 cells, Fluo-8 calcium fluorescence, 1536-well; CHO-K1 hM1, ACh EC20; 0% = ACh EC20, 100% = maximal ACh; activation, % at 3 µM; actives 0.088% (n = 360,000); Muscarinic acetylcholine receptor M1 (Homo sapiens), P11229; in the data active means activation above about 19%, passing the limit was not always enough
Target sequence (P11229 whole entry, looked up): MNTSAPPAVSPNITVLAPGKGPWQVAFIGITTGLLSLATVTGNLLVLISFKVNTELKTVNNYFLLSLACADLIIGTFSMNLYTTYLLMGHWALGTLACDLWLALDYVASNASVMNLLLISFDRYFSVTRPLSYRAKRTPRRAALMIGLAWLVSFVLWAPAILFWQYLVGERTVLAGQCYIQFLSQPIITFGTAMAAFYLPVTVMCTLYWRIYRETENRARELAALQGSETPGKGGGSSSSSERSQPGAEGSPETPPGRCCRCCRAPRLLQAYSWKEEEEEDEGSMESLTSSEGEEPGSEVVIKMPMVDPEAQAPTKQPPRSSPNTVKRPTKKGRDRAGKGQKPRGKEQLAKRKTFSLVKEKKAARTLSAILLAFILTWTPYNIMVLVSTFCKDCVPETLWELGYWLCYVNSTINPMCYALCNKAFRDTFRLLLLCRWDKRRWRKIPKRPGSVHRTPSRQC
CHO-K1 Ca PAM – nonselective calcium activators in parental CHO-K1 cells, primary screen, counter-screen for M1 PAM project, cell-based, Fluo-8 calcium fluorescence, full deck, 1536-well. actives 0.02% (n = 360,000). AID 602247, 2012. activation, % at 3 µM. ATP EC20; 0% at ATP EC20, 100% at ATP max;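 active means activation above the run cutoff, the mean activation of all test compounds plus 3 SD, cut at about 40% in these data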;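 further: peak over basal fluorescence ratio in a 140 s read after ATP addition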
CHO-K1 Ca antag – nonselective inhibitor or artifact in parental CHO-K1 cells; actives 0.6% (n = 360,000); ATP-induced calcium, Fluo-8 fluorescence; inhibition, % at 3 µM;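 active means inhibition above a per-plate cutoff, the plate's mean sample inhibition plus 3 SD, cut at about 24% in these data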
CHRM1 agonist – human M1 muscarinic receptor agonists, primary screen, Fluo-8 calcium fluorescence, CHO-K1 cells, HTS; activation, % at 3 µM; Muscarinic acetylcholine receptor M1 (Homo sapiens), P11229; actives 0.33% (n = 360,000); AID 588814, 2011; CHO-K1 hM1, agonist mode; 0% DMSO, 100% acetylcholine EC100;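 active means activation above the run's mean compound activation plus 3 SD, cut at about 16% in these data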;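 further: peak over basal fluorescence ratio within a 140 s kinetic read after compound addition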
M1 ag parental – counter-screen for M1 agonists: effect in parental CHO-K1 cells; actives 0.48% (n = 360,000); activation, % at 3 µM; Fluo-8 calcium fluorescence; scaled to maximal ATP response, vehicle zero; AID 602248, 2012; in the data active means activation above about 15%;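 further: untransfected CHO-K1 host cells lacking M1 receptor as counterscreen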
M1 antag – human M1 muscarinic receptor antagonists, primary screen, CHO-K1 cells, Fluo-8 calcium fluorescence, 1536-well | AID 588852, 2011 | Muscarinic acetylcholine receptor M1 (Homo sapiens), P11229 | CHO-K1 hM1, ACh EC80 antagonist | actives 1.3% (n = 360,000) | inhibition, % at 3 µM;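 active means percent inhibition above its own plate's cutoff, namely the mean of that plate's compound wells plus 3 SD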;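 further: peak over basal fluorescence ratio during 140 s after agonist addition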
A number is an active result.

`O=C(CCc1nc2ccccc2c(=O)[nH]1)Nc1ccc(Cl)c(Cl)c1` gave CHRM1 PAM inactive, CHO-K1 Ca PAM inactive, CHO-K1 Ca antag inactive, CHRM1 agonist inactive, M1 ag parental inactive and M1 antag inactive.
`Cc1cc(Cl)ccc1NC(=S)N1CCN(C(=O)c2ccco2)CC1` gave CHRM1 PAM inactive, CHO-K1 Ca PAM inactive, CHO-K1 Ca antag inactive, CHRM1 agonist inactive, M1 ag parental inactive and M1 antag inactive.
CC(=O)c1ccc(S(=O)(=O)N2CCC(c3nnc(SCCN4CCCC4)n3C)CC2)cc1 was read as CHRM1 PAM inactive, CHO-K1 Ca PAM inactive, CHO-K1 Ca antag inactive, CHRM1 agonist inactive, M1 ag parental inactive and M1 antag inactive.
For O=C1C(Cl)=C(N2CCCCCC2)C(=O)N1c1ccccc1 the results were CHRM1 PAM inactive, CHO-K1 Ca PAM inactive, CHO-K1 Ca antag inactive, CHRM1 agonist inactive, M1 ag parental inactive and M1 antag 36.
`O=C(NC(c1ccccc1)c1cnccn1)C1CCN(CCCOc2ccccc2)CC1` (centres undefined) gave CHRM1 PAM inactive, CHO-K1 Ca PAM inactive, CHO-K1 Ca antag inactive, CHRM1 agonist inactive, M1 ag parental inactive and M1 antag inactive.
Screening CCOC(=O)c1ccc(N2CC(O)=C(c3nc4ccccc4c(=O)[nH]3)C2=N)cc1 returned CHRM1 PAM inactive, CHO-K1 Ca PAM inactive, CHO-K1 Ca antag 24, CHRM1 agonist inactive, M1 ag parental inactive and M1 antag inactive.
Screening Cc1csc(C(=O)NN)c1N(C)C returned CHRM1 PAM inactive, CHO-K1 Ca PAM inactive, CHO-K1 Ca antag inactive, CHRM1 agonist inactive, M1 ag parental inactive and M1 antag inactive.
Screening Cc1nc2c(OCc3ccc(C#N)cc3)cccn2c1N(C)C(=O)CCC1CCCC1 returned CHRM1 PAM inactive, CHO-K1 Ca PAM inactive, CHO-K1 Ca antag inactive, CHRM1 agonist inactive, M1 ag parental inactive and M1 antag 40.
For COc1ccc(NC(=O)CNC(=O)c2nn(-c3ccc(OC)c(OC)c3)c(=O)c3ccccc23)c(OC)c1 the results were CHRM1 PAM inactive, CHO-K1 Ca PAM inactive, CHO-K1 Ca antag inactive, CHRM1 agonist inactive, M1 ag parental inactive and M1 antag inactive.
Screening COc1ccc(OCC(=O)Nc2ccc(N3CCN(C(=O)c4ccccc4)CC3)c(Cl)c2)cc1 returned CHRM1 PAM inactive, CHO-K1 Ca PAM inactive, CHO-K1 Ca antag 25, CHRM1 agonist inactive, M1 ag parental inactive and M1 antag 36.
For CC(C)(C)N(CC(=O)NC1CCCCC1)C(=O)CS(=O)CC(=O)Nc1ccc(F)cc1 (centres undefined) the results were CHRM1 PAM inactive, CHO-K1 Ca PAM inactive, CHO-K1 Ca antag inactive, CHRM1 agonist inactive, M1 ag parental inactive and M1 antag inactive.
For CCN1CCN(C(=O)N(c2ccccc2)c2ccccc2)CC1 the results were CHRM1 PAM inactive, CHO-K1 Ca PAM inactive, CHO-K1 Ca antag inactive, CHRM1 agonist inactive, M1 ag parental inactive and M1 antag 42.
Screening CC1CCCCC1NCC#CCOc1ccc(Cl)cc1 (centres undefined) returned CHRM1 PAM inactive, CHO-K1 Ca PAM inactive, CHO-K1 Ca antag inactive, CHRM1 agonist inactive, M1 ag parental inactive and M1 antag 62.6.
O=S(=O)(c1ccc(Br)cc1)c1nc(-c2ccco2)oc1NCC1CCCO1 (centres undefined) was read as CHRM1 PAM inactive, CHO-K1 Ca PAM inactive, CHO-K1 Ca antag inactive, CHRM1 agonist inactive, M1 ag parental inactive and M1 antag inactive.
For O=c1[nH]c(/C=C\c2cccc(F)c2)nc(O)c1[N+](=O)[O-] the results were CHRM1 PAM inactive, CHO-K1 Ca PAM 41, CHO-K1 Ca antag inactive, CHRM1 agonist inactive, M1 ag parental inactive and M1 antag inactive.
`COc1ccc2c(c1)C=C(CN1CCN(C3CCCC3)C(CCO)C1)CO2` (centres undefined) gave CHRM1 PAM inactive, CHO-K1 Ca PAM inactive, CHO-K1 Ca antag inactive, CHRM1 agonist inactive, M1 ag parental inactive and M1 antag 95.
For Cc1ccc(S(=O)(=O)Nc2ccc3cn[nH]c3c2)c(C)c1 the results were CHRM1 PAM inactive, CHO-K1 Ca PAM inactive, CHO-K1 Ca antag inactive, CHRM1 agonist inactive, M1 ag parental inactive and M1 antag inactive.
`Cc1cc(OCC(=O)Nc2ccc(S(=O)(=O)N3CCN(C)CC3)cc2)ccc1Br` gave CHRM1 PAM inactive, CHO-K1 Ca PAM inactive, CHO-K1 Ca antag inactive, CHRM1 agonist inactive, M1 ag parental 18 and M1 antag inactive.
Screening O=[N+]([O-])c1ccccc1CN1CCN(S(=O)(=O)Cc2ccccc2)CC1 returned CHRM1 PAM inactive, CHO-K1 Ca PAM inactive, CHO-K1 Ca antag inactive, CHRM1 agonist inactive, M1 ag parental inactive and M1 antag inactive.
`Cc1cccc(OCC(=O)NCC(=O)N/N=C/c2cc(Br)ccc2OCc2ccccc2)c1` gave CHRM1 PAM inactive, CHO-K1 Ca PAM inactive, CHO-K1 Ca antag inactive, CHRM1 agonist inactive, M1 ag parental 18 and M1 antag inactive.
`CCN1CCN(c2ncc(C(=O)N3CCN(c4ccccc4OC)CC3)c3ccccc23)CC1` gave CHRM1 PAM inactive, CHO-K1 Ca PAM inactive, CHO-K1 Ca antag inactive, CHRM1 agonist inactive, M1 ag parental inactive and M1 antag 21.
For COc1cc(C(=O)NNC(=S)NC(=O)c2ccc(Cl)cc2)cc(OC)c1OC the results were CHRM1 PAM inactive, CHO-K1 Ca PAM inactive, CHO-K1 Ca antag inactive, CHRM1 agonist 32.8, M1 ag parental inactive and M1 antag inactive.
CC(=O)c1cccc(NC(=O)C(C)OC(=O)c2ccc3ncsc3c2)c1 (centres undefined) was read as CHRM1 PAM inactive, CHO-K1 Ca PAM inactive, CHO-K1 Ca antag inactive, CHRM1 agonist inactive, M1 ag parental inactive and M1 antag inactive.
For CCOc1ccc(NC(=O)CN(C)C(=O)c2ccc(OCC3CCCO3)cc2)cc1OCC (centres undefined) the results were CHRM1 PAM inactive, CHO-K1 Ca PAM inactive, CHO-K1 Ca antag inactive, CHRM1 agonist inactive, M1 ag parental inactive and M1 antag inactive.
Screening CCOC(=O)[C@]12CCC=C1N(Cc1ccc3c(c1)OCO3)C(=O)[C@H](CC(=O)NCC1CCCCC1)C2 returned CHO-K1 Ca PAM inactive, CHO-K1 Ca antag inactive and M1 ag parental inactive.
